# Compound activity as filed in PubChem BioAssay.
# Compounds with a hit are over-represented: about 7.1% of the library has one in this group of screens.
# SW480 rereplic: A quantitative high throughput screen for small molecules that induce DNA re-replication in SW480 colon adenocarcinoma cells; SW480 DNA re-replication, Hoechst DNA content imaging, 48 h; Potency, µM (titrated, usually from 46.1 µM), usual class: activators; 340,000 compounds, 1.8% hits; further: nearly all actives have a fitted effect of over 55% in size
#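 250 cells/well; 23 nL cpd via pin tool; 48 hr, 37 C, 5% CO2; Hoechst 40 min; imager read of total nuclear intensity, ex 405/em 500-530 nm.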
# ATXN2 expr inh: Primary qHTS for Inhibitors of ATXN expression | HEK-293 ATXN2-luciferase reporter, luminescence, 24 h | Potency, µM (top dose mostly 57 µM), actives largely listed as inhibitors | 360,000 compounds, 0.72% hits | AID 1745845, 2022; further: nearly all actives have a fitted effect of over 55% in size
#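 qHTS (up to 57 uM final) was run with 24 h compound exposure of reporter cells at 37 °C. Each well was multiplexed: SteadyGlo luminescence measured ATXN2-luciferase expression after a fluorogenic Gly-Phe-AFC viability readout (25 uM final).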
# S2 tox: Viability Counterscreen for Primary qHTS for Inhibitors of ATXN expression; AID 651635, 2014; S2 cells (HEK-293 line with an ATXN2-luciferase reporter) viability, CellTiter-Fluor protease fluorescence, 24 h; 400,000 compounds, 0.49% hits; Potency, µM (series often up to 56.7 µM), most hits filed as cytotoxic; further: nearly all actives have a fitted effect of over 40% in size
# IL1B secr inh: qHTS for Inhibitors of Inflammasome Signaling: IL-1-beta AlphaLISA Primary Screen. 360,000 compounds, 4.7% hits. THP-1 LPS/ATP IL-1B secretion, AlphaLISA, 16 h; active compounds read low. activity change, % at 57.5 µM; in the data active means activity change below about -50%; inconclusive means mostly about -30% to -49%
#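 Secreted IL-1B measured by AlphaLISA bead assay after 16 h compound exposure of THP-1 cells; compounds (final up to 57.5 uM) added 1 h before LPS (250 ng/mL) and ATP (1.25 mM) stimulation; lower signal means less secretion.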
# PINK1 modulator: A Quantitative High throughput Screen to Identify Chemical Modulators of PINK1 Expression. PINK1 immunofluorescence, high-content cytometry, 24 h. Potency, µM (highest dose often 76.6 µM), most hits filed as activators. 410,000 compounds, 0.2% hits; active means well fitted activation curve with a large enough effect; inconclusive means small, poorly fitted or top-dose-only effect; cell line not stated here; further: nearly all actives have a fitted effect of over 65% in size
#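 Stable cell line, 250 cells/well, 12 h attachment; compounds pinned at 5 concentrations, 24 h; CCCP control. Fixed with nuclear dye, primary antibodies 12 h at 10 degrees C, secondary plus cell stain; laser-scanning cytometer read.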
# MCF10A rerep: A quantitative high throughput screen for small molecules that induce DNA re-replication in MCF 10a normal breast cells; AID 624296, 2012; 350,000 compounds, 2.9% hits; MCF 10A DNA re-replication, Hoechst nuclear intensity, 48 h; Potency, µM (top dose mostly 46.1 µM), hits mostly activators; further: nearly all actives have a fitted effect of over 50% in size
# Numbers stand for hits; n = inactive; u = inconclusive; x = no result given; [ ] = another dose, or the depositor's remark. Unless noted, the call rests on the fitted dose curve; in most records, active means well fitted curve in the direction sought with a large enough effect; inconclusive means small, poorly fitted or top-dose-only effect, or another doubt; inactive means no such curve, though single readings can be large; an effect the other way counts as inactive or inconclusive.
SMILES,SW480 rereplic,ATXN2 expr inh,S2 tox,IL1B secr inh,PINK1 modulator,MCF10A rerep
Cc1ccc(C2=N/C(=C/N3CCOCC3)C(=O)O2)cc1,n,n,n,n,n,n
CCc1c(C#N)c(SCc2c(C)noc2C)nc2c1C(=O)CC(C)(C)C2,n,n,n,n,n,9.2µM
COc1ccc(NC(=O)c2oc3ccccc3c2NC(=O)Cc2coc3cc(C)ccc23)cc1,x,n,n,x,n,x
O=C(Nc1ccc(Oc2cccc(C(F)(F)F)c2)nc1)c1ccccc1,n,n,n,n,n,n
CCCN(CCC)CCCNC(=O)Cn1ncc2c3ccccc3n(Cc3ccccc3F)c2c1=O,x,u,14µM,x,n,x
Cc1cc(NC(=O)CCSc2nc(-c3ccco3)cc(C(F)(F)F)n2)no1,n,n,n,n,n,n
Cc1ccc(CNc2cc(C)nc3nc(-c4cccc(C)c4)nn23)cc1,x,n,u,x,u,x
Cn1c(SCC(=O)N/N=C/c2ccc([N+](=O)[O-])s2)nnc1-c1ccccc1,u,u,u,-98,u,18µM
Cc1ccc(NC(=O)CSC2=Nc3ccccc3C3=NC(Cc4ccccc4)C(=O)N23)cc1C (configuration not stated),x,n,u,x,n,x
CCOc1ccccc1N1CC(C(=O)N(CC)CC(=O)Nc2ccc3c(c2)OCCO3)CC1=O (configuration not stated),2.3µM,n,n,n,n,n
CS(=O)(=O)n1nc(OC(=O)c2cc(Br)ccc2Cl)cc1N,n,x,n,n,n,n
CN(C)CCNC(=O)/C(=C/c1ccc(-c2ccc(Cl)cc2)o1)NC(=O)c1ccccc1,u,n,n,-93,n,u
CC1=NN(c2ccccc2)C(=O)C1C(=O)C(=O)Nc1ccc(F)cc1 (configuration not stated),n,n[11.3 µM],n,n,n,n
Cc1ccc(Cl)cc1N1CCN(C(=O)c2cccn2-c2nnc(N3CCCC3)s2)CC1,x,x,x,x,n,x
CN(C)c1ccc(/C=C\C=C/c2ccnc3ccccc23)cc1,x,x,x,x,11µM,x
CCC(=O)Nc1nc2ccc(NC(=O)c3cc(OC)c(OC)c(OC)c3)cc2s1,n,n,n,-52.5,n,u
Clc1ccc2c(N/N=C/c3ccccc3Br)ccnc2c1,u,u,u,-98.3,n,u
O=C(O)Cc1sc(Nc2cccc3ccccc23)nc1-c1ccccc1,n,x,n,n,n,n
CCCCN(C)S(=O)(=O)c1ccc(C(=O)Nc2nnc(-c3ccco3)o2)cc1,13µM,u,n,n,n,u
Cc1ccccc1-c1nc2scc(CCNC(=O)c3ccco3)n2n1,x,n,n,x,n,x
CCOC(=O)/C(C#N)=N/Nc1c(C)n(C)n(-c2ccccc2)c1=O,n,n,n,n,n,n
C[C@@H]1CCCCO[C@H](CN(C)Cc2ccc(C(=O)O)cc2)[C@@H](C)CN([C@H](C)CO)C(=O)c2cc(N(C)C)ccc2O1,x,n,n,n,n,x
Cc1cc(N/N=C/c2cccc(F)c2)nc(NCc2ccccc2)n1,n,n,u,-71.6,n,u
O=C(c1ccc(-c2ccc([N+](=O)[O-])cc2)o1)N1CCCCCCC1,n,x,u,-53.8,n,11.6µM
Cc1cc(C(=O)CN2C(=O)C(=O)N(Cc3ccccc3)C2=O)c(C)n1Cc1ccc(F)cc1,u,u,n,n,n,5.2µM
Cc1cc(Cl)ccc1OCC(=O)Nc1cccc(S(=O)(=O)NC2=NCCCCC2)c1,n,n,n,-71,n,n
COc1cccc(-c2cc(=O)c3cc(NC(C)=O)ccc3[nH]2)c1,16µM,n,n,n,n,23µM
COc1ccc(NC(=O)CNS(=O)(=O)c2ccccc2)cc1Cl,u,n,n,n,n,8.2µM
Cc1ccc(C)c(Cn2nc(-c3ccccc3)ccc2=O)c1,u,n,u,-75,n,n
